# According to PMC7862700, “An all-to-all approach to the identification of sequence-specific readers for epigenetic DNA modifications on cytosine”:
# Assays:
# Test in all cases: DAPPL (digital affinity profiling via proximity ligation, sequencing); 10 mM Tris-HCl pH 7.5, 50 mM NaCl, 1 mM DTT, 4% glycerol, room temperature, 30 min; GST-TFs on glutathione beads, 16-mer random dsDNA library, 0.1% formaldehyde crosslink after washing; high values mean tight binding
# Conditions in all cases: protein: recombinant; tags: N-terminal GST; dsDNA, one strand shown
# [1] = target: T1, ELK4 (Homo sapiens, UniProt P28324-2 1-405)
# T1 sequence: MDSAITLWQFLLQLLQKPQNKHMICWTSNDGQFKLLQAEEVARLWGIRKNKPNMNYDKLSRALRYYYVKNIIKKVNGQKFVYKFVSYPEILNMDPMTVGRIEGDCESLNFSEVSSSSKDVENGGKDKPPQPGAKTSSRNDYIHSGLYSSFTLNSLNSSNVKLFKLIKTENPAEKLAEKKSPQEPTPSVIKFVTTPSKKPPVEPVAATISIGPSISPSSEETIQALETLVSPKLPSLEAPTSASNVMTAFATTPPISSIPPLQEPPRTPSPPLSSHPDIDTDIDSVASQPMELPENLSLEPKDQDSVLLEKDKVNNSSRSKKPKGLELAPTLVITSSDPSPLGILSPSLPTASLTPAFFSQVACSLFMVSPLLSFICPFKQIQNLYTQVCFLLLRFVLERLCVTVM
# Method in brief: (§1)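 Pools were built from human transcription factors expressed in yeast as GST fusions, captured on glutathione beads and DNA-barcoded, along with a tag-only sample. Incubation with 200 nmole of a 16-mer random double-stranded DNA library lasted 30 min at room temperature in Tris/NaCl/DTT/glycerol buffer, and was followed by washing, 0.1% formaldehyde crosslinking, proximity ligation, PCR amplification and Illumina NextSeq500 sequencing. Binding signal is the quotient of each hexamer's read frequency for a factor and its frequency for the tag-only sample.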
# [2] = target: T2, ELK1 (Homo sapiens, UniProt P19419 1-428)
# T2 sequence: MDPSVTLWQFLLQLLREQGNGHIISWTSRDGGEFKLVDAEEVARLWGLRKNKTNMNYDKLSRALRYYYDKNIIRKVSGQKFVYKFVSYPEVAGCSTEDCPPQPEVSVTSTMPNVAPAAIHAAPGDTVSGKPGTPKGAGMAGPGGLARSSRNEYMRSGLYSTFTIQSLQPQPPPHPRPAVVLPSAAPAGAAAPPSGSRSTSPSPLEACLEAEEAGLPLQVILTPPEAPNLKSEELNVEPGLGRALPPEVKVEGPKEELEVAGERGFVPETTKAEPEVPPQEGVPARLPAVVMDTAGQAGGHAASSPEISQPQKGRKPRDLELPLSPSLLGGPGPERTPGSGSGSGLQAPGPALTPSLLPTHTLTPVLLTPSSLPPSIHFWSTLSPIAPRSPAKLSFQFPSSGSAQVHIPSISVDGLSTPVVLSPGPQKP
# Method in brief: as §1
# [3] = target: T3, GABPA (Homo sapiens, UniProt Q06546 1-454)
# T3 sequence: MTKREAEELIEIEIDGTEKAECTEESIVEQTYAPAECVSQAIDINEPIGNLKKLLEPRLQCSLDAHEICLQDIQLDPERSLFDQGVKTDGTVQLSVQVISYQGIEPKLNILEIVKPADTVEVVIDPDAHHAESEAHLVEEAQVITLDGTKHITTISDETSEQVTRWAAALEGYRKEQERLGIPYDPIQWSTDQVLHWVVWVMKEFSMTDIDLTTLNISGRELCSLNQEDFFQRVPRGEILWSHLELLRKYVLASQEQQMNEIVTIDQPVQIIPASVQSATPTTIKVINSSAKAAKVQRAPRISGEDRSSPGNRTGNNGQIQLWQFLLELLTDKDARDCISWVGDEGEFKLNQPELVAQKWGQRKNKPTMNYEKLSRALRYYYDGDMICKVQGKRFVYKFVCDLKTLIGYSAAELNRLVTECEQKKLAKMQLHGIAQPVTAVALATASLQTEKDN
# Method in brief: as §1
# [4] = target: ELF1 (Homo sapiens, UniProt P32519 1-619)
# Method in brief: as §1
# [5] = target: T4, ELK3 (Homo sapiens, UniProt P41970 1-407)
# T4 sequence: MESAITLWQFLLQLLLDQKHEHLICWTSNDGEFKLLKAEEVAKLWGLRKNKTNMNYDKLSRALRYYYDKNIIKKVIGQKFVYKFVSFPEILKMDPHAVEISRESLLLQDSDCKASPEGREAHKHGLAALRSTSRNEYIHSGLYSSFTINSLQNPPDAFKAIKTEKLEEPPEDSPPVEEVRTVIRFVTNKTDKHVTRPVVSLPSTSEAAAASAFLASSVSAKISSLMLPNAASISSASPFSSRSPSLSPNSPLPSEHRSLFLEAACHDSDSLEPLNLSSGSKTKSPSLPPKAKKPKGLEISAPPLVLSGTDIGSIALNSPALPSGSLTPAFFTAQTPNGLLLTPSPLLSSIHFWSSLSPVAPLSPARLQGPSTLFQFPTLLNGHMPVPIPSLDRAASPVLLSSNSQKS
# Method in brief: as §1
# [6] = target: T5, FEV (Homo sapiens, UniProt Q99581 1-238)
# T5 sequence: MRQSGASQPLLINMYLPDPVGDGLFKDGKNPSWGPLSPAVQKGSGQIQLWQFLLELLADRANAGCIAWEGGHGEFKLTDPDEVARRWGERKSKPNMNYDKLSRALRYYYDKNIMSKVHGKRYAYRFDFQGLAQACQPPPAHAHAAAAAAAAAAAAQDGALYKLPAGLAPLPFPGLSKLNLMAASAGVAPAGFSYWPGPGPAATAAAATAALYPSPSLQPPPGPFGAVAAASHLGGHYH
# Method in brief: as §1
# [7] = target: ELF4 (Homo sapiens, UniProt Q99607 1-663)
# Method in brief: as §1
# [8] = target: T6, ELF3 (Homo sapiens, UniProt P78545 1-371)
# T6 sequence: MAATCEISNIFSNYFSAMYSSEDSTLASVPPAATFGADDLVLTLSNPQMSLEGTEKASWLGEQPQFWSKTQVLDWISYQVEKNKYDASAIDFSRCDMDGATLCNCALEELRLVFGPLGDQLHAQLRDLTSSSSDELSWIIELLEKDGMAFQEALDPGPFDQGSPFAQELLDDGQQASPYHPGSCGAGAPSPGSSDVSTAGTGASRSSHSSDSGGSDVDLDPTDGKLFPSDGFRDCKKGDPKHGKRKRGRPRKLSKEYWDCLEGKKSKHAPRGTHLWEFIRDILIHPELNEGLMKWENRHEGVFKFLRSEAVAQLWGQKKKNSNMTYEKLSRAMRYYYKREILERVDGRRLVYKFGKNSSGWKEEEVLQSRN
# Method in brief: as §1
# [9] = target: ETV1 (Homo sapiens, UniProt P50549 1-477)
# Method in brief: as §1
# [10] = target: T7, ERF (Homo sapiens, UniProt P50548 1-548)
# T7 sequence: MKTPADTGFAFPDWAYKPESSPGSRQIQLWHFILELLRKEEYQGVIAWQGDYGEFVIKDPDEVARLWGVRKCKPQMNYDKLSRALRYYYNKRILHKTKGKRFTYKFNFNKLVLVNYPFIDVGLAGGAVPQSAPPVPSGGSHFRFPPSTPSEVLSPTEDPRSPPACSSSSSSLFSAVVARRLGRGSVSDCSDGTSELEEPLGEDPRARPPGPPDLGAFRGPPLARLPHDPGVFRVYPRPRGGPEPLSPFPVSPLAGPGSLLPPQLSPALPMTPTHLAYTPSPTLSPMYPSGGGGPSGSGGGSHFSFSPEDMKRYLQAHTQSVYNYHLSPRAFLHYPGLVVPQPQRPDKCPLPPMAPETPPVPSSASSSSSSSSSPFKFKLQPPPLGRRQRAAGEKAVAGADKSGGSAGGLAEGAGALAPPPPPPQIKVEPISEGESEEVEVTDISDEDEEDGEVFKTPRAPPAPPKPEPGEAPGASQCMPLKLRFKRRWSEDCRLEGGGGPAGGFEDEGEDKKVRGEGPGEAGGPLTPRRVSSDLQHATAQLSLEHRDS
# Method in brief: as §1
# [11] = target: T8, ETV3L (Homo sapiens, UniProt Q6ZN32 1-361)
# T8 sequence: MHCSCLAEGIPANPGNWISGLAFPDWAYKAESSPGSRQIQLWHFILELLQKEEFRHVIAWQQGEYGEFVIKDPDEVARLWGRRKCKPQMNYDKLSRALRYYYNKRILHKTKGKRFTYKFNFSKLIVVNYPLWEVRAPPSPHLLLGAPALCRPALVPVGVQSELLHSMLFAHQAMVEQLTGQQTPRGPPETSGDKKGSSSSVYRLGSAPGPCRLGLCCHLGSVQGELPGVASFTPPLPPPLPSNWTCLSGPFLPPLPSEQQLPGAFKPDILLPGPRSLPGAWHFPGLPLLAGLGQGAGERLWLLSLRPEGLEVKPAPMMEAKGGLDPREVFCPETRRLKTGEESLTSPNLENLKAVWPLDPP
# Method in brief: as §1
# [12] = target: T9, ERG (Homo sapiens, UniProt P11308 1-479)
# T9 sequence: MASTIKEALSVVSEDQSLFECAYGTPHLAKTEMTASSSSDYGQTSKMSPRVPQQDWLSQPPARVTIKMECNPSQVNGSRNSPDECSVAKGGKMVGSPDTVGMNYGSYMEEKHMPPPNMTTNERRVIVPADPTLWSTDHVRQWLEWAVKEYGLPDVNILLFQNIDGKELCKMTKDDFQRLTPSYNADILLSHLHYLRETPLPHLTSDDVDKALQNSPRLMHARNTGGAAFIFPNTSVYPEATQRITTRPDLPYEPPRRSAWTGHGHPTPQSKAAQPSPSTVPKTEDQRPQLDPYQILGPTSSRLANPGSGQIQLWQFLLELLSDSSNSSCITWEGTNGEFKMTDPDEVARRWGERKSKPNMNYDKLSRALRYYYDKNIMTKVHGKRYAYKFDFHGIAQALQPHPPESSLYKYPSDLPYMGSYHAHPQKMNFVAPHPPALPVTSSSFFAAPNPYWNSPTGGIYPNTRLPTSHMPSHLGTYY
# Method in brief: as §1
# [13] = target: SPI1 (Homo sapiens, UniProt P17947 1-270)
# Method in brief: as §1
# [14] = target: CRX (Homo sapiens, UniProt O43186 1-299)
# Method in brief: as §1
# Chain of ELF4 (Q99607 whole entry): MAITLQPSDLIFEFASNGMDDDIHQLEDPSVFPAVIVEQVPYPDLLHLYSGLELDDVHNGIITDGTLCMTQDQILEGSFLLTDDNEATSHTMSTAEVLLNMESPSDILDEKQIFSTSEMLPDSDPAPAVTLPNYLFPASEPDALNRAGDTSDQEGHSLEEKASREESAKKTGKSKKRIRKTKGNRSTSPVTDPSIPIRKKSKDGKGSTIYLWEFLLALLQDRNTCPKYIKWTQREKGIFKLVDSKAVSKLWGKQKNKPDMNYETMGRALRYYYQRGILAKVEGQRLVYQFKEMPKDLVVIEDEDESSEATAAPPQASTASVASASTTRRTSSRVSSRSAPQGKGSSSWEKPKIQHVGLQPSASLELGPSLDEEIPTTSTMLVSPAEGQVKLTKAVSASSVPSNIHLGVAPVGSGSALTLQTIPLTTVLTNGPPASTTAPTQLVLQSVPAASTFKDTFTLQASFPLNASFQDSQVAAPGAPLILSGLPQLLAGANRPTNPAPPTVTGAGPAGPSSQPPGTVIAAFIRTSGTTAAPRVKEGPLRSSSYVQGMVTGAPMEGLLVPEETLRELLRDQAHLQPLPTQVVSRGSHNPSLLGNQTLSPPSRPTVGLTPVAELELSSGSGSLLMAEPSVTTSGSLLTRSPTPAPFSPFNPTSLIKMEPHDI
# Chain of ELF1 (P32519 whole entry): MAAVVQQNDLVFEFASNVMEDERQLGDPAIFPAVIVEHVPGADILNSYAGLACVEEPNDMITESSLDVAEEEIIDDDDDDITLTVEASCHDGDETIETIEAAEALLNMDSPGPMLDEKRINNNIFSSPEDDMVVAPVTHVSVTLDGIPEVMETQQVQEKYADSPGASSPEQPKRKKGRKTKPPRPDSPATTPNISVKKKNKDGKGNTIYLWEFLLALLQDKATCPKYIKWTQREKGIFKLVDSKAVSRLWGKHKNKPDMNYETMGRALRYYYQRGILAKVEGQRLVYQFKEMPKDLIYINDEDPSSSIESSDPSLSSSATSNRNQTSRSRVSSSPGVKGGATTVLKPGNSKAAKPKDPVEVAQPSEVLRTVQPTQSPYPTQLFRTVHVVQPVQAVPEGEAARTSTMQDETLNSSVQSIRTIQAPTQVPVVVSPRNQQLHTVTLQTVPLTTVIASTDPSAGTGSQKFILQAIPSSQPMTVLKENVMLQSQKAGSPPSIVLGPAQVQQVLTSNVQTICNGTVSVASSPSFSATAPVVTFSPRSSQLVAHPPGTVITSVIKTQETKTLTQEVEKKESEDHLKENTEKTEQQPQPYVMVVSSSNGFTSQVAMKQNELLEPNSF
# Chain of ETV1 (P50549 whole entry): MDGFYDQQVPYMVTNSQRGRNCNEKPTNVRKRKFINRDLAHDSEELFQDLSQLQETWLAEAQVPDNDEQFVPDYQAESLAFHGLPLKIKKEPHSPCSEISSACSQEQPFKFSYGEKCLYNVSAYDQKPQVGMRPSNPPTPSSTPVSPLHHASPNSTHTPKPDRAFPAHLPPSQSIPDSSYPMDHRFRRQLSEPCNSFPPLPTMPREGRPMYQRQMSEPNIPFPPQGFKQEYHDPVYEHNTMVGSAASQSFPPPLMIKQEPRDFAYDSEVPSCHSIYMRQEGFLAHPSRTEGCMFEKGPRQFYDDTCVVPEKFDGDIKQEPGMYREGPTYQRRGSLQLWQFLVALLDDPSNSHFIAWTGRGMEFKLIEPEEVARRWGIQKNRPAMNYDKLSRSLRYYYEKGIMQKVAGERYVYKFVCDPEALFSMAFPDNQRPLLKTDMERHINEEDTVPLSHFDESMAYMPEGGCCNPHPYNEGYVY
# Chain of CRX (O43186 whole entry): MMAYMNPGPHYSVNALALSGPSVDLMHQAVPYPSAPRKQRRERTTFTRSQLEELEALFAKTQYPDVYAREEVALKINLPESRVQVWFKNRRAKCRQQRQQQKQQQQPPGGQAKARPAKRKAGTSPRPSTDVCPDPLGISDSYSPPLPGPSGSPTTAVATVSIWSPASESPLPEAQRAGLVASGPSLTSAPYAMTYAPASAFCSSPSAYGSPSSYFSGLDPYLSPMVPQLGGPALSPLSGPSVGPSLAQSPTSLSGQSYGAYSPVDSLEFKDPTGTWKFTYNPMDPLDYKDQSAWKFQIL
sequence,measurement,setting,value
GCAAGC,binding signal,[1],"1.07 fold enrichment (6-mer frequency, TF over GST control)"
CATCAA,binding signal,[2],"1.01 fold enrichment (6-mer frequency, TF over GST control)"
same,binding signal,[3],"1.03 fold enrichment (6-mer frequency, TF over GST control)"
same,binding signal,[4],"1.03 fold enrichment (6-mer frequency, TF over GST control)"
same,binding signal,[5],"1.07 fold enrichment (6-mer frequency, TF over GST control)"
same,binding signal,[6],"1 fold enrichment (6-mer frequency, TF over GST control)"
same,binding signal,[7],"1.05 fold enrichment (6-mer frequency, TF over GST control)"
same,binding signal,[8],"1.03 fold enrichment (6-mer frequency, TF over GST control)"
same,binding signal,[9],"1.01 fold enrichment (6-mer frequency, TF over GST control)"
same,binding signal,[10],"1.02 fold enrichment (6-mer frequency, TF over GST control)"
same,binding signal,[11],"1.08 fold enrichment (6-mer frequency, TF over GST control)"
GCCATT,binding signal,[12],"1.01 fold enrichment (6-mer frequency, TF over GST control)"
same,binding signal,[13],"1.03 fold enrichment (6-mer frequency, TF over GST control)"
same,binding signal,[7],"1.02 fold enrichment (6-mer frequency, TF over GST control)"
same,binding signal,[1],"1.07 fold enrichment (6-mer frequency, TF over GST control)"
same,binding signal,[10],"1.03 fold enrichment (6-mer frequency, TF over GST control)"
GACTAT,binding signal,[7],"1.01 fold enrichment (6-mer frequency, TF over GST control)"
same,binding signal,[8],"1.03 fold enrichment (6-mer frequency, TF over GST control)"
same,binding signal,[14],"1.02 fold enrichment (6-mer frequency, TF over GST control)"
same,binding signal,[11],"1.04 fold enrichment (6-mer frequency, TF over GST control)"
